Source: PubChem BioAssay (several laboratories)
HIF activator: HIF pathway transcriptional activation. 0.32% of 300,000 active. activation, % at 7.5 µM (by protocol). U2OS HRE-luciferase reporter, luminescence; normalized: DMSO 0%, desferrioxamine 100%;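 active = mean activation of at least 10% of the iron chelator positive control signal, with at least half of replicates also reaching 10%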
NPR1 activator: GC-A (human) enzyme activation. P16066. 0.14% of 370,000 active. activation, % at 10 µM. HEK293 GC-A cells, cGMP TR-FRET, EC30 ANP; 0% at EC30 ANP, 100% saturating ANP; in the data active = activation above about 40%
KLK7 zymogen act: proKLK7 (human) activation, primary screen; AID 652039; purified proKLK7, EDANS-DABCYL substrate fluorescence; 100% is mature enzyme control, 0% vehicle; activation, % at 7 µM; P49862; 0.9% of 370,000 active;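 active = activation above the mean of all tested compounds plus 3 SD, computed per campaign excluding outliers beyond control limits, cut at about 13% in these data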
NPR2 activator: GC-B (human) receptor activation; P20594; AID 1920062; activation, % at 10 µM; 0.11% of 370,000 active; HEK293-GC-B cells, CNP EC30, cGMP TR-FRET; 0% at EC30 CNP, 100% saturating CNP;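 active = activation at 10 µM reaching about 35% in either raw or pattern-adjusted values, limit read from the data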
KLK7 act conf: confirmation of human kallikrein-7 zymogen activators | shares compounds with KLK7 zymogen act | purified proKLK7, EDANS-DABCYL substrate fluorescence; scaled: vehicle 0, mature enzyme 100 | 68% of 3,200 active | activation, % at 7 µM | AID 686949;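 active = activation, as change over the incubation, above the mean of all tested compounds plus 3 SD, cut at about 13% in these data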
EDANS interfere: optically interferes with EDANS-DABCYL signal, flagging KLK7 hits. shares compounds with KLK7 zymogen act. EDANS-DABCYL substrate fluorescence interference, no enzyme, 4 h; solvent 0%, active enzyme control 100%. activation, % at 7 µM. 80% of 3,200 active;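 active = activation above the all-compound mean plus 3 SD, ignoring values outside control-based bounds, cut at about 4.8% in these data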;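 note: value is the 4 h activation minus the activation read at time zero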
EDANS interf: EDANS fluorescence interference in dose response, no enzyme; EDANS-DABCYL peptide fluorescence interference; 20% of 250 active; shares compounds with KLK7 zymogen act; EC50, µM;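 active = compounds that raise the fluorescence signal in this interference counterscreen, with EC50 at or below 10 µM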;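 note: intact quenched peptide substrate alone read at 355 nm excitation and 520 nm emission; signal is fluorescence gain from T0 to T4 after four hours at room temperature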
Starred values were filed as active, the others as inactive; i = inactive; . = no result shown. Rows were chosen to be rich in hits. Some 1.3% of all compounds tested hit in one or more screens of this group.

SMILES	HIF activator	NPR1 activator	KLK7 zymogen act	NPR2 activator	KLK7 act conf	EDANS interfere	others
COC1=C[C@H](C(=O)NC2CCN(Cc3ccccc3)CC2)C(C)C(c2ccccc2)CC1=O (stereo not given in full)	.	3.1	0.7	-1.9	.	.
COc1cc2c(cc1OC)C(CSc1ccccc1C(=O)O)=NC(C)(C)C2	-0.2	5.9	13.8*	0.6	5.7	5.2*
CC(=O)Nc1cc(-c2ccccc2N(C)C)cn2c(-c3ccccc3)cnc12	.	0.5	0.9	-3.5	.	.
O=C(NN=Cc1c(O)ccc2ccccc12)c1ccncc1	.	-9.9	-17.2	-5.2	.	.
COC(=O)[C@H](C(C)C)N1Cc2nnn(CC3CCCCC3)c2-c2ccccc2S1(=O)=O	.	-0.3	-0.1	4.0	.	.
CCNC(=O)/C(C#N)=C/c1c(N2CCCCCC2)nc2ccccn2c1=O	-2.0	7.9	10.8	0.7	.	.
COC(=O)[C@H]1C[C@]2(C(C=C(C)C)S(=O)(=O)c3ccccc3)c3ccccc3N[C@H]2N1 (stereo not given in full)	.	0.5	.	-8.8	.	.
COc1cccc(Nc2nc3cc(OC)ccc3cc2C#N)c1	0.8	2.4	29.4*	6.0	56.0*	60.5*
CCOc1ccc(-n2c(SCC(=O)Nc3cc(C)c(NC(=O)c4ccccc4)cc3OC)nnc2-c2ccncc2)cc1	.	-0.9	0.5	3.2	.	.
CN1Cc2c(N3CCOCC3)nc3sc(C(=O)c4ccc(Br)cc4)c(N)c3c2CC1(C)C	-0.6	11.3	-1.1	-15.9	.	.
COc1ccc(/C=N/NC(=O)c2nc(Cl)c(Cl)c(N)c2Cl)cc1COc1ccc(F)cc1F	0.2	-3.0	-328.0	5.3	.	.
O=C(Cc1cc(=O)oc2cc(O)ccc12)NC(Cc1ccc(Cl)cc1)C(=O)O (stereo not given)	-9.0	4.8	45.7*	11.5	65.0*	68.0*
CCC1=C(CC2NCCc3ccccc32)CC2c3cc(OC)c(OC)cc3CCN2C1 (stereo not given)	.	-9.8	18.8*	-2.3	1.7	2.0
O=C(c1cc2c(ccc3ccccc32)oc1=O)N1CCN(CCO)CC1	-0.3	3.6	26.1*	-1.4	9.4	9.8*
Cc1ccc(-c2cc(C(=O)OCC(=O)N(C)C3CCS(=O)(=O)C3)c3ccccc3n2)o1 (stereo not given)	0.7	-4.7	134.9*	0.1	14.5*	11.4*	EDANS interf=6.97*
COc1cccc(CNC(=S)Nc2ccc3c(c2)c(=O)n(C)n3C)c1	.	4.8	25.4*	11.0	11.2	13.1*
C/C(=N\NC(=O)CC#N)c1cc2ccc(O)cc2oc1=O	-0.3	-0.1	60.5*	-1.9	46.3*	43.1*
O=C(NC1CCc2ccccc21)c1cc(-c2ccc(Cl)cc2)nc2ccccc12 (stereo not given)	.	-2.8	-0.2	-0.5	.	.
Cc1ccc(NC(=O)CCS(=O)(=O)c2ccccc2)cc1C	.	3.1	0.2	-1.9	.	.
c1ccc(OCc2nnc(SCc3nc4ccccc4[nH]3)n2-c2ccccc2)cc1	.	-9.9	0.8	-7.1	.	.
CCN(C(=O)COC(=O)c1cc(-c2ccc(C)o2)nc2ccccc12)C1CCS(=O)(=O)C1 (stereo not given)	0.3	8.8	174.2*	-0.7	202.2*	186.8*
C=CCOC(=O)C1=C(C)NC(SCC(=O)NC(=O)OCC)=C(C#N)C1c1cccnc1 (stereo not given)	1.3	-1.3	20.1*	-5.5	26.5*	16.7*	EDANS interf=4.44*
COc1ccccc1CNC(=O)C[C@H]1CC[C@H]2[C@H](COc3ccc(NS(=O)(=O)c4ccc(C)cc4)cc3C(=O)N2C)O1	.	1.5	0.3	-3.0	.	.
CCCN(CCC)CCNC(=O)c1cc2c(-c3ccc(Cl)cc3)nn(C)c2s1	0.6	-7.9	3.5	-5.6	.	.
COc1ccccc1C1c2c(ncn(-c3ccccc3)c2=N)Oc2ccc3ccccc3c21 (stereo not given)	.	-23.9	.	-19.8	.	.
SMILES	HIF activator	NPR1 activator	KLK7 zymogen act	NPR2 activator	KLK7 act conf	EDANS interfere	others
Cc1c(C)c2c(OCC(=O)N[C@@H](CC(C)C)C(=O)O)cc3c(c2oc1=O)CCC(C)(C)O3	-5.2	3.3	45.4*	0.2	41.0*	27.4*	EDANS interf=>69.5
CCCc1cc(NCCN(C)C)n2c(nc3ccccc32)c1C#N	1.2	-6.4	57.1*	-5.2	20.1*	6.5*	EDANS interf=>69.5
Cc1ccc2c(c1)c1c(n2CC(O)Cn2ccnc2C)C(=O)CCC1 (stereo not given)	-0.1	0.8	16.9*	-3.5	8.9	14.7*
CCn1cc(C2C(C(=O)Nc3ccc(Br)cn3)=C(C)NC3=C2C(=O)CCC3)c(C)n1 (stereo not given)	-0.2	-5.2	15.5*	-1.6	17.4*	17.1*
CCCCN(C)c1nc(C)nc2c1nnn2Cc1ccccc1	.	2.5	0.6	-12.6	.	.
O=C(Cc1ccc([N+](=O)[O-])cc1)NCc1ccccc1Cl	-0.1	1.6	40.1*	4.2	-0.7	-1.2
CCCc1cc(NCC2CCCO2)n2c(nc3ccccc32)c1C#N (stereo not given)	-0.4	18.1	17.4*	17.4	-53.9	-54.2
